The supplement of paper PMC12494721
Where a name gives a salt, the structure may show the parent alone.

How the values were obtained:
Details in all cases: incubation time: 27 h, anaerobic, 37 °C;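 for the amine columns active = adjusted P below 0.05 in both replicates with a change the same way and a mean fold change under 0.8 or over 1.25; inactive = the rest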
[1] = tested on: Clostridium sporogenes DSM 1664; test: growth (OD595) fold change vs plate DMSO controls (fold change (ratio)); higher = more growth
Method in brief: (§1)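 Growth is the fold change relative to the median of plate DMSO controls. Readings came from anaerobic mGAM cultures in 96-well plates grown for 27 h at 37 °C and read at 595 nm. They were blank-subtracted, corrected for compound background with 20 µM compound solutions in water, and converted to OD with a calibration factor of 5. Values are means of 2 biological replicates, and fold changes above 1.5 were set to NA.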

Escherichia coli IAI1 [2] = test: as above
Method in brief: as §1

[3] = tested on: Klebsiella aerogenes DSM 30053; test: as above
Method in brief: as §1

[4] = tested on: Ruminococcus gnavus DSM 108212; test: as above
Method in brief: as §1

[5] = tested on: Klebsiella aerogenes DSM 30053; test: fold change of Histamine concentration vs plate DMSO controls (fold change (ratio)); higher = more amine produced, active = hit call of the paper (significant change in both replicates, either direction)
Method in brief: (§2)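 Anaerobic mGAM cultures of four gut bacterial strains were grown at 37 °C for 27 h in 80 µL wells, starting at OD 0.1 before 1:1 dilution. Compounds were at 20 µM final (sweeteners 50 µM). Whole cultures were extracted with cold acetonitrile/methanol containing 0.1% formic acid and centrifuged. Amines were quantified by LC–triple-quadrupole MS (dynamic MRM) against external calibration curves and drift-corrected within batch. Each value is the fold change versus plate DMSO controls, averaged over 2 biological replicates.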

[6] = tested on: Clostridium sporogenes DSM 1664; test: fold change of Tryptamine concentration vs plate DMSO controls (fold change (ratio)); higher = more amine produced, active = hit call of the paper (significant change in both replicates, either direction)
Method in brief: as §2

[7] = tested on: Ruminococcus gnavus DSM 108212; test: as above
Method in brief: as §2

Escherichia coli IAI1 [8] = test: fold change of Putrescine concentration vs plate DMSO controls (fold change (ratio)); higher = more amine produced, active = hit call of the paper (significant change in both replicates, either direction)
Method in brief: as §2

[9] = tested on: Klebsiella aerogenes DSM 30053; test: as above
Method in brief: as §2

Escherichia coli IAI1 [10] = test: fold change of Cadaverine concentration vs plate DMSO controls (fold change (ratio)); higher = more amine produced, active = hit call of the paper (significant change in both replicates, either direction)
Method in brief: as §2

[11] = tested on: Klebsiella aerogenes DSM 30053; test: as above
Method in brief: as §2

[12] = tested on: Ruminococcus gnavus DSM 108212; test: fold change of 2-Phenylethylamine concentration vs plate DMSO controls (fold change (ratio)); higher = more amine produced, active = hit call of the paper (significant change in both replicates, either direction)
Method in brief: as §2

Row | SMILES | growth [1] | growth (Escherichia coli IAI1 [2]) | growth [3] | growth [4] | fold change of Histamine concentration [5] | fold change of Tryptamine concentration [6] | fold change of Tryptamine concentration [7] | fold change of Putrescine concentration (Escherichia coli IAI1 [8]) | fold change of Putrescine concentration [9] | fold change of Cadaverine concentration (Escherichia coli IAI1 [10]) | fold change of Cadaverine concentration [11] | fold change of 2-Phenylethylamine concentration [12]
1 | Cc1nc2n(c(=O)c1CCN1CCC(c3noc4cc(F)ccc34)CC1)CCCC2O (stereo not given) [Paliperidone] (20 µM) | 0.897 | 1.01 | 0.982 | 1 | 1.05 (inactive) | 0.998 (inactive) | 0.966 (inactive) | 1.06 (inactive) | 1.02 (inactive) | 0.993 (inactive) | 0.986 (inactive) | 0.983 (inactive)
2 | CC(=O)[C@@]12O[C@](C)(c3ccccc3)O[C@@H]1C[C@H]1[C@@H]3CCC4=CC(=O)CC[C@]4(C)[C@H]3CC[C@@]12C [Algestone acetophenide] (20 µM) | 1.03 | 1.22 | 0.998 | 1.13 | 1.03 (inactive) | 0.919 (inactive) | 1.08 (inactive) | 1.3 (inactive) | 1.01 (inactive) | 0.955 (inactive) | 1 (inactive) | 1.1 (inactive)
3 | NC(=O)NS(=O)(=O)c1ccc(N)cc1 [Sulfacarbamide] (20 µM) | 0.977 | 1.02 | 0.993 | 0.94 | 1.04 (inactive) | 0.967 (inactive) | 1 (inactive) | 1.01 (inactive) | 1.02 (inactive) | 1 (inactive) | 1.01 (inactive) | 0.972 (inactive)
4 | CO[C@@H]1[C@@H](OC(N)=O)[C@@H](O)[C@H](Oc2ccc3c(O)c(NC(=O)c4ccc(O)c(CC=C(C)C)c4)c(=O)oc3c2C)OC1(C)C [Novobiocin sodium salt] (20 µM) | 1.07 | 0.922 | 0.747 | 0.338 | 0.858 (inactive) | 0.754 (inactive) | 0.176 (active) | 1.18 (inactive) | 0.986 (inactive) | 1.04 (inactive) | 1 (inactive) | 0.208 (active)
5 | C[C@@H]1CCO[C@H]2Cn3cc(C(=O)NCc4ccc(F)cc4F)c(=O)c(O)c3C(=O)N12 [Dolutegravir] (20 µM) | 1.06 | 1.02 | 0.992 | 0.891 | 1.08 (inactive) | 1.02 (inactive) | 0.954 (inactive) | 1.07 (inactive) | 0.999 (inactive) | 0.984 (inactive) | 0.987 (inactive) | 0.941 (inactive)
6 | O=C(O)c1cc(/N=N/c2ccc(S(=O)(=O)Nc3ccccn3)cc2)ccc1O [Sulfasalazine] (20 µM) | 0.986 | 1 | 1.05 | 0.978 | 0.971 (inactive) | 1.01 (inactive) | 1 (inactive) | 0.913 (inactive) | 0.995 (inactive) | 1.01 (inactive) | 1.01 (inactive) | 0.954 (inactive)
7 | Cn1nnc2c(C(N)=O)ncn2c1=O [Temozolomide] (20 µM) | 1.09 | 0.982 | 0.992 | 1.23 | 0.956 (inactive) | 0.977 (inactive) | 1.02 (inactive) | 1 (inactive) | 0.989 (inactive) | 1.02 (inactive) | 0.998 (inactive) | 1.01 (inactive)
8 | CN1CC(O)c2cc(N=NC(N)=O)c(O)cc21 (stereo not given) [Carbazochrome] (20 µM) | 0.927 | 1.01 | 0.984 | 0.959 | 1.07 (inactive) | 1.1 (inactive) | 1.15 (inactive) | 1.05 (inactive) | 1.01 (inactive) | 0.914 (inactive) | 1.07 (inactive) | 1.34 (inactive)
9 | COc1cccc2c1C(=O)c1c(O)c3c(c(O)c1C2=O)C[C@@](O)(C(=O)CO)C[C@@H]3O[C@H]1C[C@H](N)[C@@H](O)[C@H](C)O1 [Epirubicin hydrochloride] (20 µM) | 0.607 | 0.0185 | 0 | 0.386 | 1.01 (inactive) | 0.953 (inactive) | 0.966 (inactive) | 1.07 (inactive) | 0.998 (inactive) | 1.04 (inactive) | 1.02 (inactive) | 0.934 (inactive)
10 | CCOc1ccc2nc3cc(N)ccc3c(N)c2c1 [Ethacridine lactate] (20 µM) | 0.937 | 0.981 | 0.974 | 0.954 | 0.985 (inactive) | 1.07 (inactive) | 0.856 (inactive) | 1.14 (inactive) | 1.01 (inactive) | 1.12 (inactive) | 0.993 (inactive) | 0.837 (inactive)
11 | Cc1c(O)c(=O)ccn1C [Deferiprone] (20 µM) | 1 | 0.999 | 1.04 | 1.06 | 1.03 (inactive) | 1.05 (inactive) | 1.02 (inactive) | 1 (inactive) | 1.01 (inactive) | 1.03 (inactive) | 0.999 (inactive) | 1 (inactive)
12 | O=C(Oc1ccccc1)n1c(C(F)(F)F)nc2cc(Cl)c(Cl)cc21 (20 µM) | 0.822 | 0.604 | 0.714 | 0.827 | 1.39 (active) | 1.11 (inactive) | 0.875 (inactive) | 1.38 (active) | 0.931 (inactive) | 1.59 (active) | 0.926 (inactive) | 0.917 (inactive)
13 | Cn1cc(C(=O)Nc2ccc(F)cc2-c2ccc(Cl)c(Cl)c2)c(C(F)F)n1 (20 µM) | 1.12 | 1 | 0.972 | 1.21 | 1.06 (inactive) | 1.01 (inactive) | 0.907 (inactive) | 1.01 (inactive) | 1.01 (inactive) | 0.998 (inactive) | 0.986 (inactive) | 0.931 (inactive)
14 | Cc1ccc(/C(=C\CN2CCCC2)c2ccccn2)cc1 [Triprolidine hydrochloride] (20 µM) | 1.08 | 1.01 | 0.998 | 1.1 | 1.05 (inactive) | 1.02 (inactive) | 1.01 (inactive) | 1.09 (inactive) | 1.02 (inactive) | 0.797 (inactive) | 0.987 (inactive) | 0.986 (inactive)
15 | Cc1cnc(C(=O)O)c[n+]1[O-] [Acipimox] (20 µM) | 1.05 | 0.996 | 1.27 | 0.959 | 0.874 (inactive) | 0.952 (inactive) | 1 (inactive) | 1.01 (inactive) | 0.998 (inactive) | 1.03 (inactive) | 1.03 (inactive) | 1.03 (inactive)
16 | CC(=O)OC(C)C[N+](C)(C)C (stereo not given) [Methacholine chloride] (20 µM) | 0.962 | 1.02 | 0.965 | 0.97 | 0.992 (inactive) | 1.01 (inactive) | 1.06 (inactive) | 1.09 (inactive) | 1 (inactive) | 0.985 (inactive) | 0.989 (inactive) | 1.08 (inactive)
17 | CN(CCOc1ccc(CC2SC(=O)NC2=O)cc1)c1ccccn1 (stereo not given) [Rosiglitazone hydrochloride] (20 µM) | 1.05 | 1.15 | 0.983 | 1.05 | 0.998 (inactive) | 1.06 (inactive) | 1.08 (inactive) | 1.17 (inactive) | 0.993 (inactive) | 0.926 (inactive) | 1.03 (inactive) | 1.12 (inactive)
18 | CCCCNC(=O)NS(=O)(=O)c1ccc(C)cc1 [Tolbutamide] (20 µM) | 0.926 | 0.985 | 0.957 | 0.746 | 1.04 (inactive) | 1.02 (inactive) | 1.01 (inactive) | 0.978 (inactive) | 0.988 (inactive) | 1 (inactive) | 1 (inactive) | 1.04 (inactive)
19 | CCN1CCN(C(=O)N[C@@H](C(=O)N[C@@H]2C(=O)N3[C@@H]2SC(C)(C)[C@@H]3C(=O)O)c2ccccc2)C(=O)C1=O [Piperacillin sodium salt] (20 µM) | 0 | 0.563 | 1.07 | 0 | 0.706 (inactive) | 0.0439 (active) | 0.0274 (active) | 1.17 (inactive) | 1.06 (inactive) | 1.84 (active) | 1.03 (inactive) | 0.0313 (active)
20 | CN1CCC(=C2c3ccccc3CC(=O)c3sccc32)CC1 [Ketotifen fumarate] (20 µM) | 1 | 0.988 | 1.07 | 1 | 0.935 (inactive) | 1.02 (inactive) | 0.991 (inactive) | 0.966 (inactive) | 0.996 (inactive) | 1.01 (inactive) | 1.01 (inactive) | 0.968 (inactive)
21 | Nc1ccc(S(=O)(=O)Nc2nccs2)cc1 [Sulfathiazole] (20 µM) | 0.969 | 0.979 | 1.03 | 0.853 | 1 (inactive) | 0.968 (inactive) | 1.03 (inactive) | 0.955 (inactive) | 1.02 (inactive) | 1.03 (inactive) | 1.01 (inactive) | 1.03 (inactive)
22 | CN(C)CCOC(=O)COc1ccc(Cl)cc1 [Meclofenoxate hydrochloride] (20 µM) | 1.13 | 1.02 | 1.01 | 0.995 | 1.11 (inactive) | 0.931 (inactive) | 0.958 (inactive) | 1 (inactive) | 1.01 (inactive) | 1.02 (inactive) | 0.979 (inactive) | 0.895 (inactive)
23 | C=CCOC(Cn1ccnc1)c1ccc(Cl)cc1Cl (stereo not given) (20 µM) | 1.09 | 0.991 | 1.02 | 0.883 | 0.976 (inactive) | 1.08 (inactive) | 1 (inactive) | 0.942 (inactive) | 0.941 (inactive) | 0.909 (inactive) | 1.06 (inactive) | 1.07 (inactive)
24 | Nc1ccc(S(N)(=O)=O)cc1 [Sulfanilamide] (20 µM) | 0.877 | 1.03 | 0.987 | 1.15 | 0.919 (inactive) | 1.12 (inactive) | 1.11 (inactive) | 0.908 (inactive) | 0.951 (inactive) | 0.919 (inactive) | 1.03 (inactive) | 1.15 (inactive)
25 | CCCC1O[C@@H]2C[C@H]3[C@@H]4CCC5=CC(=O)C=C[C@]5(C)[C@H]4[C@@H](O)C[C@]3(C)[C@]2(C(=O)CO)O1 (stereo not given in full) [Budesonide] (20 µM) | 1.13 | 0.993 | 0.997 | 1.08 | 1.06 (inactive) | 0.934 (inactive) | 0.998 (inactive) | 1.02 (inactive) | 1.01 (inactive) | 1.02 (inactive) | 0.994 (inactive) | 0.984 (inactive)
